# The whole screen tested about 390,000 compounds, of which about 2,600 (0.67%) were called active. What follows is part of a selection rich in actives, with near analogues and random picks from the rest. Values without a mark were called inactive.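 How the source made its calls: active means mean inhibition of replicates at least 50% and at least half of replicates each reaching 50%; inconclusive means half or more replicates reach 50% but mean below 50%; inactive means the rest.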
# Target: Transforming acidic coiled-coil-containing protein 3 (Homo sapiens) (UniProt Q9Y6A5)
# Assay: inhibitors of ARNT PAS-B binding to TACC3 – biochemical, AlphaScreen, single concentration, primary screen (AID 623870);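 further: 0% = complete ARNT plus TACC3 wells and 100% = ARNT alone without TACC3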
# Details: AlphaScreen His-ARNT PAS-B/GST-TACC3 binding, luminescence; at 9.99 µM; hits give high values; TACC3 fragment carries E629A point mutation
row,Compound,inhibition
1,CO[C@@H]1CN(C)C(=O)c2ccc(NC(=O)NC(C)C)cc2OC[C@@H](C)N(C(=O)NC(C)C)C[C@H]1C,-3.87%
2,C[C@@H]1CN([C@@H](C)CO)C(=O)c2cccc(N(C)C)c2O[C@@H]1CN(C)S(=O)(=O)c1ccccc1,-5.11%
3,CCC(CC)c1nnc(NC(=O)C2=COCCO2)s1,-6.14%
4,Cc1noc(C)c1NC(=O)Nc1ccc2c(c1)C(=O)N([C@@H](C)CO)C[C@H](C)[C@@H](CN(C)Cc1ccncc1)OCCCC[C@@H](C)O2,-0.402%
5,C[C@H](CO)N1C[C@H](C)[C@H](CN(C)C(=O)C2CCOCC2)Oc2ncc(-c3ccccc3)cc2C1=O,-4.96%
6,COc1ccccc1C#Cc1ccc([C@@H]2[C@H](CO)N3CCCCN(CCC(F)(F)F)C[C@@H]23)cc1,26%
7,COC1=C(N2CCOCC2)C(=O)c2ccccc2C1=O,60.4% (active)
8,COc1ccc(S(=O)(=O)N2C[C@@H](O)COC[C@H]3O[C@H](CC(=O)N[C@H]4CCN(Cc5ccccc5)C4)CC[C@@H]32)cc1,-2.17%
9,CC(=O)Nc1cccc(C(=O)OCC(=O)Nc2nnc(-c3ccccc3)o2)c1,55.1% (active)
10,Oc1ccc(N=Nc2nccs2)c(O)c1,80.9% (active)
11,O=C(Cc1ccncc1)NCC[C@H]1CC[C@@H](NC(=O)Nc2ccc(Cl)cc2)[C@@H](CO)O1,13.7%
12,CCCN(C)C[C@@H]1Oc2cc(C#CCc3ccccc3)ccc2S(=O)(=O)N([C@H](C)CO)C[C@@H]1C,1.97%
13,C[C@H](CO)N1C[C@H](C)[C@H](CN(C)Cc2ccncc2)Oc2ncc(C#CCC3CCCCC3)cc2C1=O,-1.21%
14,O=C(C[C@@H]1C[C@@H]2c3cc(NC(=O)CC4CC4)ccc3O[C@@H]2[C@@H](CO)O1)NCCN1CCCCC1,-1.06%
15,CC(OC(=O)CN1C(=O)COc2ccccc21)C(=O)NCc1ccc(F)cc1 (stereo not drawn),-23.2%
16,O=C(CN1C(=O)COc2ccccc21)Nc1ccc(F)cc1,55.9% (active)
17,O=C(CN1CCOCC1)N[C@@H]1CC[C@@H](CCn2cc(C3CCCCC3)nn2)O[C@@H]1CO,0.304%
18,COc1ccc(Cl)cc1NC(=O)c1cccc(N2C(=O)C3CC=CCC3C2=O)c1 (stereo not drawn),3.74%
19,CO[C@@H]1CN(C)C(=O)c2cc(NC(=O)Nc3cc(F)ccc3F)ccc2OC[C@@H](C)N(C)C[C@H]1C,11.6%
20,CC1=NNC(=O)C1CCC(=O)N/N=C\c1cccc(Cl)c1 (stereo not drawn),4.23%
21,C[C@@H]1CN([C@@H](C)CO)C(=O)c2cc(NC(=O)Cc3ccccc3)ccc2O[C@@H](C)CCCCO[C@H]1CN(C)C(=O)Nc1cccc2ccccc12,1%
22,Oc1c(CN2CCN(c3ccc(F)cc3)CC2)cc(Cl)c2cccnc12,73.2% (active)
23,Cc1ccc(S(=O)(=O)Nc2ccc3c(c2)C(=O)N([C@H](C)CO)C[C@H](C)[C@H](CN(C)C(=O)Nc2ccc4c(c2)OCO4)OCCCC[C@@H](C)O3)cc1,-0.754%
24,CC1=NN(c2ccc(Cl)c(C(=O)O)c2)C(=O)/C1=C/c1ccc(-c2ccccc2[N+](=O)[O-])o1,29.2% (active)
25,Cc1ccccc1NC(=O)CSC1=NCCN1,-6.23%

row,Compound,inhibition
1,CC(C)NC(=O)Nc1cccc2c1O[C@H](CN(C)S(=O)(=O)c1ccccc1)[C@@H](C)CN([C@@H](C)CO)C2=O,-11.5%
2,C[C@@H](NC(=O)C[C@@H]1C[C@H]2c3cc(NC(=O)C4CCC4)ccc3O[C@H]2[C@@H](CO)O1)c1ccccc1,-9.96%
3,C/C(Cc1ccccc1)=N\NC(=O)CNC(=O)c1ccccc1Cl,4.6%
4,N#Cc1c(N2CCCCC2)nc(N)c2c(N)nc(SCC(=O)O)cc12,80.8% (active)
5,Cc1c(CC(=O)NCC(=O)NCC(=O)O)c(=O)oc2cc3oc4c(c3cc12)CCCC4,50.6% (active)
6,CCC(=O)N(C)C[C@H]1Oc2ncc(C#CC(C)C)cc2C(=O)N([C@@H](C)CO)C[C@H]1C,-8.34%
7,C[C@@H]1CN([C@H](C)CO)S(=O)(=O)c2ccc(-c3cncnc3)cc2O[C@H]1CN(C)C(=O)Cc1ccccc1,-17%
8,Cn1c(=O)c2c(nc(N/N=C/c3cccs3)n2Cc2ccc(Br)cc2)n(C)c1=O,12.7%
9,COc1ccc(S(=O)(=O)N[C@@H]2CC[C@@H](CC(=O)NCCc3ccccc3)O[C@@H]2CO)cc1,-3.62%
10,Cc1ccc(S(=O)(=O)NCC[C@H]2CC[C@@H](NS(=O)(=O)c3ccccc3Cl)[C@H](CO)O2)cc1,2.36%
11,C[C@H]1CN([C@@H](C)CO)S(=O)(=O)c2ccc(-c3ccncc3)cc2O[C@@H]1CN(C)C(=O)CC1CC1,-7.68%
12,CN(C)Cc1cn(CC[C@H]2CC[C@H](NS(=O)(=O)c3ccccc3)[C@@H](CO)O2)nn1,-3.47%
13,CC(=O)N1[C@@H](CO)[C@H](c2ccccc2)[C@@H]1CN(C)C(=O)CN1CCOCC1,-11.7%
14,COc1ccccc1C(=O)Oc1ccc(N2C(=O)CCC2=O)cc1,-4.25%
15,O=C(CC1CC1)N1[C@H](CO)[C@@H]2c3ccccc3N(S(=O)(=O)c3ccc(F)cc3)C[C@@H]21,-6.11%
16,O=C(NC1=CC(=O)c2ccccc2C1=O)c1ccccc1,2.4% (active)
17,C[C@H]1CN([C@@H](C)CO)C(=O)c2cc(NC(=O)Nc3ccc4c(c3)OCO4)ccc2O[C@@H]1CN(C)Cc1ccc(Oc2ccccc2)cc1,28.7%
18,COc1ccccc1NC(=O)N[C@H]1CC[C@H](CCNC(=O)Cc2ccccn2)O[C@@H]1CO,6.44%
19,Cc1ccc(NC(=O)CSc2nnc(CNC(=O)c3ccccc3F)o2)cc1Cl,2.2%
20,ON=C1/C(=N\O)CC2(C/C1=N/O)OCCO2,59% (active)
21,Cc1ccc(OCC(=O)N2CCN(C(=O)c3cccnc3)CC2)cc1,-5.09%
22,O=C(C[C@@H]1CC[C@@H]2[C@H](COC[C@@H](O)CN2Cc2ccccc2)O1)NCCc1ccccc1,0.273%
23,Cc1ccc(S(=O)(=O)N(C)C[C@H]2Oc3c(NC(=O)C4CC4)cccc3C(=O)N([C@@H](C)CO)C[C@@H]2C)cc1,-6.68%
24,C[C@@H]1CN([C@@H](C)CO)C(=O)CCCn2cc(nn2)CO[C@H]1CN(C)C(=O)Nc1ccc(N2CCCCC2)cc1,4.48%
25,N#CC1=C(N)Oc2c(sc3ccccc23)C1c1ccco1 (stereo not drawn),34.5%

row,Compound,inhibition
1,COc1ccccc1C1C(C#N)=C(N)Oc2c1c(-c1ccccc1)nn2-c1ccccc1 (stereo not drawn),2.34%
2,CCS(=O)(=O)Nc1ccc2c(c1)C(=O)N(C)[C@@H]1CC[C@H](CC(=O)N[C@H]3CCN(Cc4ccccc4)C3)O[C@@H]1CO2,4.57%
3,Cc1ccc(C(=O)Nc2ccc(C)c(S(=O)(=O)N(C)C)c2)s1,-4.57%
4,COc1cccc(NC(=O)C[C@H]2CC[C@@H]3[C@H](COc4ccc(NC(C)=O)cc4C(=O)N3C)O2)c1,13%
5,COc1cc(-c2nnc(NC(=O)C3=COCCO3)o2)cc(OC)c1OC,45.2% (active)
6,C[C@H]1CN([C@@H](C)CO)C(=O)c2cc(/C=C/c3ccccc3)cnc2O[C@H]1CN(C)Cc1cccc(C(=O)O)c1,-2.95%
7,O=C(CCCO)N/N=C/c1cc(Br)ccc1O,80.7% (active)
8,CCc1n[nH]c(=S)n1/N=C/c1c[nH]c2ccc(Br)cc12,-4.96%
9,COc1ccc2ccccc2c1CNCc1ccccn1,55.2% (active)
10,CN1[C@@H]2c3ccc(C4=CCCCC4)c(=O)n3C[C@H]1[C@H](CO)[C@H]2C(=O)NCc1ccc(F)cc1,3.89%
11,Cc1noc(C)c1S(=O)(=O)N(C)C[C@H]1OCCCC[C@H](C)Oc2ccc(NS(=O)(=O)c3ccccc3)cc2C(=O)N([C@H](C)CO)C[C@@H]1C,-5.63%
12,CN(C)C(=O)C[C@@H]1CC[C@H]2[C@@H](COC[C@H](O)CN2C(=O)c2ccncc2)O1,-9.54%
13,O=C(N[C@@H]1CC[C@@H](CCn2cc(-c3ccccn3)nn2)O[C@@H]1CO)c1ccccc1,40.7%
14,CN1C(=O)c2cc(NC(=O)c3cnccn3)ccc2OC[C@@H]2O[C@H](CC(=O)NC3CCC3)CC[C@@H]21,-9.79%
15,Cc1nc2ccccc2c(=O)n1-c1ccc(NS(=O)(=O)c2ccc(F)cc2F)cc1,-1.59%
16,COc1ccc(NC(=O)N2C[C@H](O)COC[C@H]3O[C@@H](CC(=O)N4CCN(C)CC4)CC[C@@H]32)cc1,0.747%
17,O=C(C[C@@H]1C[C@H]2c3cc(NC(=O)Nc4ccccc4F)ccc3O[C@H]2[C@@H](CO)O1)NCc1ccncc1,-5.98%
18,O=C(C[C@H]1C[C@H]2c3cc(NC(=O)Nc4ccccc4F)ccc3O[C@H]2[C@H](CO)O1)NCc1ccccn1,-10.9%
19,C[C@@H]1CCCCO[C@H](CN(C)C(=O)CCC(F)(F)F)[C@@H](C)CN([C@@H](C)CO)C(=O)c2cc(NC(=O)c3ccncc3)ccc2O1,11%
20,Cc1ccc(S(=O)(=O)N(C)C[C@@H]2OCCCC[C@@H](C)Oc3ccc(NC(=O)C4CCCCC4)cc3C(=O)N([C@H](C)CO)C[C@H]2C)cc1,-8.72%
21,Cc1cccc(-n2cnc(C(=O)NNC(=S)Nc3ccccc3)c2)n1,70.3% (active)
22,CCOC(=O)N1CCN(C(=O)C(C)NC(=O)c2ccco2)CC1 (stereo not drawn),-22%
23,CCOc1cc(/C=N/n2cnnc2)c(Br)cc1O,7.91%
